Test results published in PubChem BioAssay (EPA / NIEHS).
Records with an inconclusive call do not appear. Activity calls are given as the source filed them. The calls were made as follows, unless noted: active = hit-call score of the fitted dose curve at least 0.9, where 1 is the maximum; inconclusive = response in the unintended direction; inactive = score below 0.9.

Columns and labels:
[1] = ATG_TCF_b_cat_CIS: Attagene CIS-FACTORIAL HepG2 Assay for human T-Cell-Factor with beta-catenin (TCF/b-cat) (AID 2282965; active = hit-call score of the fitted dose curve at least 0.9, where 1 is the maximum; inactive = score below 0.9); settings: HepG2 TCF/beta-catenin cis-reporter transcription, actives raise or lower the signal
In short: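 Cells of the HepG2 line carry transiently transfected reporter units whose promoters respond to endogenous factors. Twenty-four hours post-dosing, reporter mRNA induction is measured by fluorescent RT-PCR and capillary electrophoresis, with DMSO as baseline.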

[2] = ATG_TAL_CIS: Attagene CIS-FACTORIAL HepG2 Assay for human TAL Basal Promoter (AID 2282966; active = hit-call score of the fitted dose curve at least 0.9, where 1 is the maximum; inactive = score below 0.9;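 also: background control endpoint measuring basal TAL promoter reporter mRNA not a specific factor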); settings: HepG2 Attagene cis-factorial TAL promoter reporter; actives raise or lower the signal
In short: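 RT-PCR plus capillary electrophoresis quantifies reporter mRNA induction in transiently transfected HepG2 cells after 24 h chemical treatment. DMSO serves as negative control and baseline for bidirectional fitting.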

[3] = ATG_TGFb_CIS: Attagene CIS-FACTORIAL HepG2 Assay for human Transforming Growth Factor (TGF) (AID 2282967; active = hit-call score of the fitted dose curve at least 0.9, where 1 is the maximum; inactive = score below 0.9); settings: HepG2 Attagene CIS TGFb reporter, mRNA transcription; actives raise or lower the signal
In short: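 Transient MRTU transfection of HepG2 (FuGene 6). Dose 24 h. TriZol RNA, oligo(dT) RT, PCR, 6-FAM primer extension, HpaI cut, CE. Bidirectional fit, DMSO = baseline.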

[4] = ATG_VDRE_CIS: Attagene CIS-FACTORIAL HepG2 Assay for human Vitamin D Receptor Element (VDRE) (AID 2282968; active = hit-call score of the fitted dose curve at least 0.9, where 1 is the maximum; inactive = score below 0.9); settings: HepG2 VDRE cis-reporter transcription, actives raise or lower the signal
In short: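 Cell-based multiplexed reporter format in human liver HepG2 cells, 24 h post-dose. Fluorescence from capillary electrophoresis of reporter cDNA gives the signal, with DMSO as negative control and baseline.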

[5] = target: X-box-binding protein 1 (Homo sapiens) (UniProt P17861); test: ATG_Xbp1_CIS: Attagene CIS-FACTORIAL HepG2 Assay for human X-box Binding Protein 1 (XBP1) (AID 2282972; active = hit-call score of the fitted dose curve at least 0.9, where 1 is the maximum; inactive = score below 0.9); settings: HepG2 XBP1 cis-element reporter, Attagene multiplex; actives raise or lower the signal
X-box-binding protein 1 (Homo sapiens), sequence (P17861 whole entry, looked up, the tested form may be a part): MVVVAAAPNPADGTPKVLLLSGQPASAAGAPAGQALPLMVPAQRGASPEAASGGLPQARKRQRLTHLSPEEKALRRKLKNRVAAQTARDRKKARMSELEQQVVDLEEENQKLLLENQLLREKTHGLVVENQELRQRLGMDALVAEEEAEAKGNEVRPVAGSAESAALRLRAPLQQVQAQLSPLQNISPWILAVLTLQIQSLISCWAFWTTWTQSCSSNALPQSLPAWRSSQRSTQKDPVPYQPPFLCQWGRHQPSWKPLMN
In short: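 Fluorescence-labelled cDNA fragments from reporter transcripts, separated by capillary electrophoresis, give the signal. Source: HepG2 cells transfected with promoter-driven reporter units, harvested 24 h post-dose. DMSO served as reference for bidirectional curve fitting.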

[6] = ATG_M_19_TRANS: Attagene TRANS-FACTORIAL HepG2 Assay for M19 Transcription Factor (Internal Marker) (AID 2282974); settings: HepG2 Attagene TRANS-FACTORIAL M19 internal marker reporter
In short: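 HepG2 cells transiently transfected with multiple GAL4-UAS reporter transcription units were exposed to chemicals for 24 h. Reporter mRNA was read by RT-PCR, 6-FAM primer extension, HpaI digestion and capillary electrophoresis; gain of signal fitted relative to DMSO.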

[7] = target: Estrogen-related receptor gamma (Homo sapiens) (UniProt P62508); test: ATG_ERRg_TRANS: Attagene TRANS-FACTORIAL HepG2 Assay for human Estrogen-Related Receptor gamma (ERRg) (AID 2282977); settings: HepG2 Attagene TRANS reporter, ERRg transactivation;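 also: hits increase reporter signal over DMSO so potencies reflect activators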
Estrogen-related receptor gamma (Homo sapiens), sequence (P62508 whole entry, looked up, the tested form may be a part): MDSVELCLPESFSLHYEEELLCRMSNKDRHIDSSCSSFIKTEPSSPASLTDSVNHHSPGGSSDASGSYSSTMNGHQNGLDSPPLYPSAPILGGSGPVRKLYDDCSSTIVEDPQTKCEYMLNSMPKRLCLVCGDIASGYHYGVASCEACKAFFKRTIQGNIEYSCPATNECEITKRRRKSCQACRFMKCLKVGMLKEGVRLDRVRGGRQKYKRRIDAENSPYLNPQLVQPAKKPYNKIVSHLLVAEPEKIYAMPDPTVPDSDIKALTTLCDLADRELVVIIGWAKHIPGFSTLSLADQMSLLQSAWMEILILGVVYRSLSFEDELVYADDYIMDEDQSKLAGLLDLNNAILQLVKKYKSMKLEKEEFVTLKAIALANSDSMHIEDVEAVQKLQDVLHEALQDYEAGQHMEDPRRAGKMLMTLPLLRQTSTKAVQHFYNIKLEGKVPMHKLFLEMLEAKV
In short: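 HepG2 cells transiently transfected with multiplexed GAL4-UAS reporter units and chimeric NR-Gal4 constructs were exposed to test chemicals for 24 h. Reporter mRNA was measured by RT-PCR, 6-FAM primer extension, HpaI digestion and capillary electrophoresis; gain-of-signal versus DMSO.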

[8] = target: Glucocorticoid receptor (Homo sapiens) (UniProt P04150); test: ATG_GR_TRANS: Attagene TRANS-FACTORIAL HepG2 Assay for human Glucocorticoid Receptor (GR) (AID 2282978); settings: HepG2 Attagene TRANS GR reporter, mRNA transcription;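 also: activators score as hits since higher reporter transcript over DMSO is fitted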
Glucocorticoid receptor (Homo sapiens), sequence (P04150 whole entry, looked up, the tested form may be a part): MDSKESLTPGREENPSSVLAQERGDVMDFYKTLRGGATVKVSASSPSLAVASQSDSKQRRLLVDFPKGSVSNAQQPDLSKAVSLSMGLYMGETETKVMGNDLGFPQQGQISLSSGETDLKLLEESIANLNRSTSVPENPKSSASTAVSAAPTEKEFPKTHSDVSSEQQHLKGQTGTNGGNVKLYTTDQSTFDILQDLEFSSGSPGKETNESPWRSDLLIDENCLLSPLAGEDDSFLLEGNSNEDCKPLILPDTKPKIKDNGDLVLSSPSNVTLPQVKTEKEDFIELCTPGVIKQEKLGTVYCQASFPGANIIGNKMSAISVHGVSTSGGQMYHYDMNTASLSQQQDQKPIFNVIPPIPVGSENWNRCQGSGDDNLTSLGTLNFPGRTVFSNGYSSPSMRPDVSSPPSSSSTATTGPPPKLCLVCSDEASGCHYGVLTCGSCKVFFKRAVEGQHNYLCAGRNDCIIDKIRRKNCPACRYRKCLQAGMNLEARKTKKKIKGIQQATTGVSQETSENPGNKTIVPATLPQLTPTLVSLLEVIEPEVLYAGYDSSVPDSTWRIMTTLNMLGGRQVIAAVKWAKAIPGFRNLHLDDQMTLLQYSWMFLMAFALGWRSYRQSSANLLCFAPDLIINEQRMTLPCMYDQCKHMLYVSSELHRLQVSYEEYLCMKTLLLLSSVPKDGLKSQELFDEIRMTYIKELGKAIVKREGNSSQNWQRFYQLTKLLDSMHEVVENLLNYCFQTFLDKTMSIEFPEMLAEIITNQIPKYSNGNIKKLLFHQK
In short: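 HepG2 cells transiently transfected with multiplexed reporter units in which chimeric NR-GAL4 proteins drive GAL4-UAS reporters; 24 h compound exposure. Reporter mRNA measured by RT-PCR, 6-FAM labelling, HpaI digestion and capillary electrophoresis; gain-of-signal fitted versus DMSO.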

[9] = target: Bile acid receptor (Homo sapiens) (UniProt Q96RI1); test: ATG_FXR_TRANS: Attagene TRANS-FACTORIAL HepG2 Assay for Farnesoid X Receptor (FXR) (AID 2282979); settings: HepG2 Attagene TRANS FXR-GAL4 reporter transcription;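 also: hits raise reporter mRNA above DMSO so AC50 marks FXR activation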
Bile acid receptor (Homo sapiens), sequence (Q96RI1 whole entry, looked up, the tested form may be a part): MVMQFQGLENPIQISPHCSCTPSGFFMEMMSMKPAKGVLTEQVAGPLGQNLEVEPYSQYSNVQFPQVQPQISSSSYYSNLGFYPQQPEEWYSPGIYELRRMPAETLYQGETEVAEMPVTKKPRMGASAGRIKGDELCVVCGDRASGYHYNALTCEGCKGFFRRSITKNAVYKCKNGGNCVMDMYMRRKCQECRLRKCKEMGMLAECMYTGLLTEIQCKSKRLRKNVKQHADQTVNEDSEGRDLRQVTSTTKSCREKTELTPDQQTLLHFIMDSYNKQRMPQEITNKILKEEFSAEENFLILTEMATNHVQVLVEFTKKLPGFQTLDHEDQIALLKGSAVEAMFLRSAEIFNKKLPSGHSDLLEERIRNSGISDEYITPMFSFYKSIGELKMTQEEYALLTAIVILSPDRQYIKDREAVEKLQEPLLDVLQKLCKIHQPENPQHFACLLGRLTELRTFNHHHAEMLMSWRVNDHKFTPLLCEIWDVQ
In short: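 Reporter transcripts from transfected HepG2 cells were measured 24 h after dosing, using RT-PCR with capillary electrophoresis of 6-FAM-labelled fragments. The read-out reflects activity of exogenous FXR-Gal4 chimera on GAL4-UAS units, with induction relative to DMSO.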

[10] = target: Oxysterols receptor LXR-alpha (Homo sapiens) (UniProt Q13133); test: ATG_LXRa_TRANS: Attagene TRANS-FACTORIAL HepG2 Assay for human Liver X Receptor alpha (LXRa) (AID 2282980); settings: HepG2 Attagene TRANS reporter, LXRa transactivation
Oxysterols receptor LXR-alpha (Homo sapiens), sequence (Q13133 whole entry, looked up, the tested form may be a part): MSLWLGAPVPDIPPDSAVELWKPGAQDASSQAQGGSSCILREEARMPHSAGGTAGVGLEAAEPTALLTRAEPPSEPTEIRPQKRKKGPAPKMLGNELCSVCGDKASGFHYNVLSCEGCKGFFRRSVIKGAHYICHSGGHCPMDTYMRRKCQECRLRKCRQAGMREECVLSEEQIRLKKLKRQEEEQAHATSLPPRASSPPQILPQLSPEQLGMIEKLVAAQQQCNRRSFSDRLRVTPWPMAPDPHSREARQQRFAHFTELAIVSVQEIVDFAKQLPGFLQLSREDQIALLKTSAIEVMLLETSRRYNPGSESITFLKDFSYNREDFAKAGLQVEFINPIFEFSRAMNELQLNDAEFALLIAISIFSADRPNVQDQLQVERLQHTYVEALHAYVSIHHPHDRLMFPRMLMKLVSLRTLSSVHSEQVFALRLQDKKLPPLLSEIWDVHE
In short: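 Chemical-induced reporter mRNA measured by RT-PCR with fluorescent labelling and capillary electrophoresis after 24 h dosing of transiently transfected HepG2 cells expressing exogenous NR-Gal4 chimeras; increases scored against DMSO baseline.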

[11] = target: Oxysterols receptor LXR-beta (Homo sapiens) (UniProt P55055); test: ATG_LXRb_TRANS: Attagene TRANS-FACTORIAL HepG2 Assay for human Liver X Receptor beta (LXRb) (AID 2282981); settings: HepG2 Attagene TRANS GAL4-LXRb reporter, mRNA
Oxysterols receptor LXR-beta (Homo sapiens), sequence (P55055 whole entry, looked up, the tested form may be a part): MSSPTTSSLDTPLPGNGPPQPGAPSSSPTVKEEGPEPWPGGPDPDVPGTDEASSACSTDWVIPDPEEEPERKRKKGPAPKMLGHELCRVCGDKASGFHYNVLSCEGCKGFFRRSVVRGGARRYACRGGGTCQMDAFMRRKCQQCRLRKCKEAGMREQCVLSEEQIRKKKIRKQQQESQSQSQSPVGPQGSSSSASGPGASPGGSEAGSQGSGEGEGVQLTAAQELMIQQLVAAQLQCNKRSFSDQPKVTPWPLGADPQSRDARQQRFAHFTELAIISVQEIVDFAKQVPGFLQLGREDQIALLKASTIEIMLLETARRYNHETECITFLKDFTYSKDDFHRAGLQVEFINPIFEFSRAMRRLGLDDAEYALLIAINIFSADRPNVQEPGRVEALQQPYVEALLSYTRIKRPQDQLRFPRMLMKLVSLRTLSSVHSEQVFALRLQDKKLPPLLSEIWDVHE
In short: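 Gain-of-signal mRNA reporter endpoint, DMSO as negative control. Transiently transfected HepG2 cells carrying the NR-Gal4 chimera and GAL4-UAS reporter units were treated 24 h; transcripts quantified by RT-PCR and capillary electrophoresis fluorescence.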

[12] = ATG_M_06_TRANS: Attagene TRANS-FACTORIAL HepG2 Assay for M06 Transcription Factor (Internal Marker) (AID 2282983); settings: HepG2 Attagene TRANS M06 internal marker reporter
In short: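 Cells: HepG2, transient multi-reporter transfection. Exposure: 24 h. Detection: RT-PCR, 6-FAM labelling, HpaI digestion (2 h, 37 °C), capillary electrophoresis. Baseline: DMSO.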

[13] = ATG_M_32_TRANS: Attagene TRANS-FACTORIAL HepG2 Assay for M32 Transcription Factor (Internal Marker) (AID 2282984); settings: HepG2 Attagene TRANS M32 internal marker reporter;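 also: transcript level of a background control reporter unit measured by RT-PCR and capillary electrophoresis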
In short: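 Capillary electrophoresis of 6-FAM-labelled reporter fragments gives the signal; data fitted for gain over DMSO negative control. Source: HepG2 cells bearing transient multiple reporter transcription units, 24 h exposure.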

[14] = target: Nuclear receptor subfamily 4 group A member 2 (Homo sapiens) (UniProt P43354); test: ATG_NURR1_TRANS: Attagene TRANS-FACTORIAL HepG2 Assay for human Nuclear Receptor Related Protein 1 (NURR1) (AID 2282985); settings: HepG2 Attagene TRANS reporter, mRNA readout
Nuclear receptor subfamily 4 group A member 2 (Homo sapiens), sequence (P43354 whole entry, looked up): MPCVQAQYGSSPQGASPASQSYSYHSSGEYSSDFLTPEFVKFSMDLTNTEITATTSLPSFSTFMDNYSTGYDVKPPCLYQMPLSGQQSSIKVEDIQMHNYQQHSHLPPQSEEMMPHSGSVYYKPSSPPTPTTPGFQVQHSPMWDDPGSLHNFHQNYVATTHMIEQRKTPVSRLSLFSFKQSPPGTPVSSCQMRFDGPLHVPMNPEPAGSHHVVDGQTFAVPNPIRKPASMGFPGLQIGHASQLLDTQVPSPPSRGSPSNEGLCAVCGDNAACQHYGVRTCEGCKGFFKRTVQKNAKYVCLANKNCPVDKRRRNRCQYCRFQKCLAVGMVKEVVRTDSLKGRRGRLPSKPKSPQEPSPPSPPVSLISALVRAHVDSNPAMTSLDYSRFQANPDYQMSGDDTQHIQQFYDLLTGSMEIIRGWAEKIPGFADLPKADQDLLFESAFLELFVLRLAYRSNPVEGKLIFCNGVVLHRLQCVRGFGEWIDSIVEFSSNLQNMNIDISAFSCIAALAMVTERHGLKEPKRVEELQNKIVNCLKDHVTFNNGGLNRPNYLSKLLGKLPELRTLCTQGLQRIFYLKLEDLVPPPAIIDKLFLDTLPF
In short: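 HepG2 / transient MRTU transfection / 24 h compound exposure / RT-PCR + CE fluorescence of reporter mRNA / gain-of-signal vs DMSO.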

[15] = target: Transcriptional activator Myb (Homo sapiens) (UniProt P10242); test: ATG_Myb_CIS: Attagene CIS-FACTORIAL HepG2 Assay for human Myeloblastosis (Myb) Proto-Oncogene Transcription Factor (AID 2282986; active = hit-call score of the fitted dose curve at least 0.9, where 1 is the maximum; inactive = score below 0.9); settings: HepG2 Attagene CIS-FACTORIAL Myb reporter transcription; actives raise or lower the signal
Transcriptional activator Myb (Homo sapiens), sequence (P10242 whole entry, looked up): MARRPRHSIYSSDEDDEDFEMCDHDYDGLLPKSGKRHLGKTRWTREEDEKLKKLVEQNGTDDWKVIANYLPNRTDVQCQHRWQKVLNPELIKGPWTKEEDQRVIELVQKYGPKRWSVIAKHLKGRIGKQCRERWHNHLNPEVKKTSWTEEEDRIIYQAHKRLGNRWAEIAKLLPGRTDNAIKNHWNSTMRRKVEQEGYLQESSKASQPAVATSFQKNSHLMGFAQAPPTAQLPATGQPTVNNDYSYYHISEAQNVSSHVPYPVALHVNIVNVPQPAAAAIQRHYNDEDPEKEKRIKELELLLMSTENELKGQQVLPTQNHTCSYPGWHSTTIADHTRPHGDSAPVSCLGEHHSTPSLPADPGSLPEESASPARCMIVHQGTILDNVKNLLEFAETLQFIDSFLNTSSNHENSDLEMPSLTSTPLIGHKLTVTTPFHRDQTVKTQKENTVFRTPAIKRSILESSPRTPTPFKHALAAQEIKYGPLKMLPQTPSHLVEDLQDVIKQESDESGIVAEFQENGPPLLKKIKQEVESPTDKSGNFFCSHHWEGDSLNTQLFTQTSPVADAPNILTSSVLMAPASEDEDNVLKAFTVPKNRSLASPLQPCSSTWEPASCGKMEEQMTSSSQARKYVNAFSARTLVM
In short: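 HepG2 cells were transiently transfected with cis-regulated multiple reporter transcription units reflecting endogenous Myb activity, then exposed to compound for 24 hours. Reporter mRNA was measured by RT-PCR with capillary electrophoresis; bidirectional fitting versus DMSO baseline.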

[16] = target: Estrogen receptor (Homo sapiens) (UniProt P03372); test: ATG_ERa_TRANS: Attagene TRANS-FACTORIAL HepG2 Assay for human Estrogen Receptor alpha (ERa) (AID 2282970); settings: HepG2 Attagene TRANS ERa GAL4 reporter, mRNA
In short: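 Cells: HepG2, transiently transfected. Construct: GAL4-UAS reporter units regulated by exogenous NR-Gal4 chimeras. Time: 24 h. Detection: reporter mRNA by RT-PCR, capillary electrophoresis, fluorescence. Baseline: DMSO, upward fitting.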

[17] = ATG_GAL4_TRANS: Attagene TRANS-FACTORIAL HepG2 Assay for GAL4 (Internal Marker) (AID 2282976); settings: HepG2 Attagene TRANS GAL4 internal marker reporter
In short: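 In transfected human HepG2 liver cells dosed 24 h, GAL4 reporter mRNA serves as a baseline marker. Detection by RT-PCR with fluorescent capillary electrophoresis, activity fitted upward relative to DMSO.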

[18] = target: Nuclear receptor subfamily 1 group I member 3 (Homo sapiens) (UniProt Q14994); test: ATG_CAR_TRANS: Attagene TRANS-FACTORIAL HepG2 Assay for human Constitutive Androstane Receptor (CAR) (AID 2282969); settings: HepG2 Attagene TRANS-FACTORIAL CAR reporter;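 also: activators raise reporter mRNA above DMSO so AC50 marks induction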
Nuclear receptor subfamily 1 group I member 3 (Homo sapiens), sequence (Q14994 whole entry, looked up, the tested form may be a part): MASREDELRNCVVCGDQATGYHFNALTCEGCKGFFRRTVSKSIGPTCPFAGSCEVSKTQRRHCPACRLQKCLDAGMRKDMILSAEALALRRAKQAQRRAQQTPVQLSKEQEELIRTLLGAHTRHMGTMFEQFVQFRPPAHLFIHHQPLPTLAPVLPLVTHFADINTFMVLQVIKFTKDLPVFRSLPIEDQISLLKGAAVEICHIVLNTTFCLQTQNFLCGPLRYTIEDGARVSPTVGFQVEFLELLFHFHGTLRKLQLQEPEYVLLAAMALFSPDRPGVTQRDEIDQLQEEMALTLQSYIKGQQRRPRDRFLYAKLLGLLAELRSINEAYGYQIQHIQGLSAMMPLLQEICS
In short: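 HepG2 cells transiently transfected with GAL4-UAS reporter units; TRANS format reads activity of exogenous chimeric NR-Gal4 protein. After 24 h dosing, reporter mRNA quantified by RT-PCR, 6-FAM labelling and capillary electrophoresis; gain of signal fitted against DMSO.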

[19] = target: Hepatocyte nuclear factor 4-alpha (Homo sapiens) (UniProt P41235); test: ATG_HNF4a_TRANS: Attagene TRANS-FACTORIAL HepG2 Assay for human Hepatocyte Nuclear Factor 4 alpha (HNF4a) (AID 2282982); settings: HepG2 HNF4a transactivation reporter, mRNA readout
Hepatocyte nuclear factor 4-alpha (Homo sapiens), sequence (P41235 whole entry, looked up, the tested form may be a part): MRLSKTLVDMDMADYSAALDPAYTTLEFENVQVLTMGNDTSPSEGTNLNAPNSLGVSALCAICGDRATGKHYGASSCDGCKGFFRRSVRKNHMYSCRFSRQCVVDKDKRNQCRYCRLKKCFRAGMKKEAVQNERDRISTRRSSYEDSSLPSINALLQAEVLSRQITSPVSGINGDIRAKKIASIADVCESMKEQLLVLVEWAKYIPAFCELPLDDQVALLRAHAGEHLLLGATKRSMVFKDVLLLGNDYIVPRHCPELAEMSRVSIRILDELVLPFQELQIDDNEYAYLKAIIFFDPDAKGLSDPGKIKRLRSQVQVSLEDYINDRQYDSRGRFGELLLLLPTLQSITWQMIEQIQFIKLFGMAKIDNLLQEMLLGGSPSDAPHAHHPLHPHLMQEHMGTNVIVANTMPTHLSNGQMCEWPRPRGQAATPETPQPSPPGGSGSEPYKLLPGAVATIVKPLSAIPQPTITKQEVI
In short: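 Gain-of-signal mRNA induction, relative to DMSO vehicle, was read after 24 h compound treatment of HepG2 cells bearing transfected GAL4-UAS reporters. Detection used RT-PCR, 6-FAM primer extension and capillary electrophoresis.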

Measured: AC50

CCC(C)CO (stereo unspecified)
not listed: [16] | [17] | [18] | [19]
inactive: all other assays above

O=C(O)C(F)(F)OC(F)(F)C(F)(F)OC(F)(F)C(F)(F)OC(F)(F)F
not listed: [6] | [7] | [8] | [11] | [17] | [18] | [19]
inactive: all other assays above

NCC(F)(F)C(F)(F)C(F)(F)C(F)(F)C(F)(F)C(F)(F)F
not listed: [6] | [7] | [8] | [10] | [11] | [14] | [18] | [19]
inactive: all other assays above

CC(C)(C)c1cc(Cc2cc(C(C)(C)C)c(O)c(C(C)(C)C)c2)cc(C(C)(C)C)c1O
active: [4] 2310 nM
not listed: [7] | [10] | [11] | [12] | [17] | [18] | [19]
inactive: all other assays above

Nc1cccnc1N
inactive: [1] | [2] | [4] | [18] | [5] | [6] | [17] | [9] | [15]

CCOC(=O)CC(=O)C(F)(F)C(F)(F)F
not listed: [3] | [12] | [13] | [18]
inactive: all other assays above

O=C(c1ccccc1)c1ccc(O)cc1O
active: [16] 1330 nM
not listed: [4] | [7]
inactive: all other assays above

CN(C(=O)C(F)(F)C(F)(F)C(F)(F)F)[Si](C)(C)C
inactive: [1] | [2] | [4] | [16] | [5] | [9] | [19] | [12] | [14] | [15]

Cc1cc(=O)[nH]c(C(C)C)n1
not listed: [3] | [6] | [7] | [9] | [12] | [16]
inactive: all other assays above

CCC/C=C/CO
not listed: [3] | [7] | [8] | [10] | [11] | [12] | [16]
inactive: all other assays above
